# Screening data deposited in PubChem by National Center for Advancing Translational Sciences (NCATS).
# Hits are enriched below; roughly 12% of the tested compounds scored in any of these assays.
# JMJD2A Tudor – qHTS Assay for Inhibitors of JMJD2A-Tudor Domain. Potency, µM (doses to about 114 µM), for the others: at the top dose activity change, negative = inhibition, most hits filed as inhibitors. AlphaScreen JMJD2A-Tudor / H3K4me3 peptide binding. Lysine-specific demethylase 4A (Homo sapiens), O75164. 390,000 tested, 4.4% active. AID 504339, 2011; note: % is set by controls: 0 for no effect and ±100 for the full control effect; nearly all actives have a fitted effect of over 50% in size
# L3MBTL1 block – qHTS Assay for the Inhibitors of L3MBTL1; Lethal(3)malignant brain tumor-like protein 1 (Homo sapiens), Q9Y468; AlphaScreen L3MBTL1–H3K9me1 peptide binding; Potency, µM (series often up to 57.1 µM), inactives show at the top dose activity, negative = inhibition, actives largely listed as inhibitors; 230,000 tested, 0.66% active; AID 485360, 2010; note: % is set by controls: 0 for no effect and ±100 for the full control effect; nearly all actives have a fitted effect of over 60% in size
#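 First, the protein-peptide complex forms for 30 min at room temperature (L3MBTL1 50 nM, biotinylated H3K9me1 peptide 75 nM). Next, compounds are pin-transferred and incubated 30 min. Finally, AlphaScreen beads are added and read after 30 min.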
# Sfp inh – qHTS Assay for Inhibitors of Bacillus subtilis Sfp phosphopantetheinyl transferase (PPTase); Biochemical Sfp PPTase activity, qHTS; 4'-phosphopantetheinyl transferase ffp (Bacillus subtilis), Q9F4F7; Potency, µM, for the others: largest response in the series, negative = inhibition, actives largely listed as inhibitors; 310,000 tested, 3.5% active;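 note: the enzyme is Sfp with the accession as filed and its product quenches rhodamine fluorescence; 0% = enzyme reaction without inhibitor and -100% = no enzyme wells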
#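 Sfp 15 nM + cpd, 15 min RT; start w/ rhodamine-CoA 5 uM, BHQ-2-YbbR 12.5 uM (final); 50 mM Hepes pH 7.6, 10 mM MgCl2, 0.01% NP-40, 0.01% BSA; read 525/598 nm at 0 and 30 min.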
# HP1b binding inh – HTS for Inhibitors of HP1-beta Chromodomain Interactions with Methylated Histone Tails. Chromobox protein homolog 1 (Homo sapiens), P83916. AlphaScreen HP1-beta / biotin-H3K9me3 peptide binding. Potency, µM (highest dose often 114 µM), inactives show at the top dose activity change, negative = inhibition, usual class: inhibitors. 390,000 tested, 0.56% active. AID 540317, 2011; note: nearly all actives have a fitted effect of over 70% in size
# Target sequence (P83916 whole entry, looked up): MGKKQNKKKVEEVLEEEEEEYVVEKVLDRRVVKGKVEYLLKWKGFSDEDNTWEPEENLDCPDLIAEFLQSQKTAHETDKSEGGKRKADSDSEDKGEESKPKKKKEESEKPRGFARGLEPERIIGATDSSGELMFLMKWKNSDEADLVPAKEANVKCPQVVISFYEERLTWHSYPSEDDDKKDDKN
#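 Compound inhibition of the preformed complex between 50 nM HP1-beta and 50 nM biotinylated H3K9me3 peptide was read by AlphaScreen. Buffer was PBS pH 7.4 with 0.01% Tween-20. Incubations ran 30 min at room temperature, with 10 ug/mL donor/acceptor beads.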
# BAZ2B block – qHTS Assay for Inhibitors of BAZ2B. AlphaScreen BAZ2B-H3K14Ac peptide displacement. Bromodomain adjacent to zinc finger domain protein 2B (Homo sapiens), Q9UIF8. Potency, µM (series often up to 114 µM), for inactives: at the top dose activity change, negative = inhibition, most hits filed as inhibitors. 360,000 tested, 4.4% active; note: % is set by controls: 0 for no effect and ±100 for the full control effect; nearly all actives have a fitted effect of over 60% in size
#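 Multi-concentration screen (max 110 uM) measuring displacement of acetylated histone H3 peptide from BAZ2B by AlphaScreen, using 50 nM protein, 50 nM peptide and 10 ug/mL streptavidin donor plus Ni-chelate acceptor beads.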
# G9a inh – qHTS Assay for Inhibitors of Histone Lysine Methyltransferase G9a. Histone-lysine N-methyltransferase EHMT2 (Homo sapiens), Q96KQ7. G9a H3K9 monomethylation, AlphaScreen, 2 h. Potency, µM (doses to about 102 µM), without a hit: at the highest dose activity, negative = inhibition, actives largely listed as inhibitors. 350,000 tested, 8.8% active; note: % is set by controls: 0 for no effect and ±100 for the full control effect; nearly all actives have a fitted effect of over 75% in size
# Target sequence (Q96KQ7 913-1193 limits assumed): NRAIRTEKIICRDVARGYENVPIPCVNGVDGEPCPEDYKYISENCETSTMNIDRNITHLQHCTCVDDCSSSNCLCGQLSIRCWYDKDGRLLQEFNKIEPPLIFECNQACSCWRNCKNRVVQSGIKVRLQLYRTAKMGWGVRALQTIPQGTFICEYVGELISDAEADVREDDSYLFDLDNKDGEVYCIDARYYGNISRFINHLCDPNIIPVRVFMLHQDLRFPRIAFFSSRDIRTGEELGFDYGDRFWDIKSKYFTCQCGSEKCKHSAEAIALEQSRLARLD
#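 Enzyme 20 nM + cpd, 15 min RT; add b-H3K9 pep 500 nM / SAM 20 uM; 2 h RT; anti-H3K9me1 Ab 0.5 ug/mL + SA donor / anti-rabbit acceptor beads 20 ug/mL each, 10 min; AlphaScreen read.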
# Active calls of the source: *; ? = inconclusive; . = not tested or not shown; [ ] = dose if it differs, or a comment. Calls come from the whole dose curve; as a rule, active = well fitted curve in the direction sought with a large enough effect; inconclusive = small, poorly fitted or top-dose-only effect, or another doubt; inactive = no such curve, though single readings can be large; an effect the other way counts as inactive or inconclusive. Potency is the fitted concentration of half-maximal effect.
SMILES,JMJD2A Tudor,L3MBTL1 block,Sfp inh,HP1b binding inh,BAZ2B block,G9a inh
CCCCNc1c(-c2ccc(OC)c(Sc3ccc(OC)cc3)c2)nc2cnccn12,?,-9%,.,2%,.,.
Oc1nc(-c2ccc(Cl)cc2)n2ccncc12,?,0%,8%,37%,79µM*,14µM*
COc1cc(/C=C/C(=O)Nc2cc(S(=O)(=O)N3CCOCC3)ccc2N2CCCC2)cc(OC)c1OC,-31%,3%,28µM*,?,-29%,10µM*
COc1cccc(C(=O)Nc2nc(C)cs2)c1,11%,4%,6%,45%,-20%,0%[59 µM]
O=S(=O)(Nc1ccccc1Cl)c1ccc2[nH]c(=S)oc2c1,-18%,.,2%,14%,?,7.1µM*
COc1ccc(NC(=O)c2sc3nc(N4CCCC4)c4c(c3c2N)CC(C)(C)OC4)cc1,-5%,.,10µM*,36%,-7%,.
CN(CC(=O)Nc1ccc(N2CCOCC2)cc1)CC(=O)Nc1ccc(N2CCOCC2)cc1,-29%,.,-7%,27%,-12%,?
COc1ccc(CNc2nc3ccccc3n2CCN2CCCCC2)c(OC)c1,-20%,-9%,?,11%,?,?
CCOc1ccc(N2CC(=O)N/C2=N\c2nc(C)cc(C)n2)cc1,?,5%,-4%,25%,-5%,56µM*
CCOc1ccccc1NC(=O)CCS(=O)(=O)c1ccc(Br)cc1,16µM*,.,8%,35µM*,13µM*,13µM*
O=C(NNC1=NCCC1)C1CC1,-35%[57.1 µM],-27%,-6%,-18%,?,13µM*
Cc1ccc(/C=C/c2onc(C)c2S(=O)(=O)N2CCC(C(=O)N3CC(C)Oc4ccccc43)CC2)cc1 (stereo unspecified),-10%,.,.,7%[57 µM],-9%,12%[59 µM]
Oc1ccccc1/C=N/N1CCCCC1,-31%,-18%,0%,17%,.,-31%
O=C1/C(=C/c2ccncc2)SC(=S)N1C1CCS(=O)(=O)C1 (stereo unspecified),-5%,2%,50µM*,11%,4%,?
Cc1cccc(CSc2ccc3nnc(CCNS(=O)(=O)c4ccccc4)n3n2)c1,-30%,.,.,7%,-33%,-8%[59 µM]
CN1CCN(C(=O)c2ccc(Cn3cc(Cl)cn3)o2)CC1,-1%,.,5%,31%,3%,71µM*
Cc1cccc(C)c1-n1ncc(C(=O)N2CCN(c3ncccn3)CC2)c1C1CCN(C(=O)OC(C)(C)C)CC1,-3%,.,.,26%,7%[57.1 µM],-33%[59 µM]
CCOc1cc(CNC2CCCC2)cc(Cl)c1OCc1ccc(F)cc1,0%,.,40µM*,12%,11%,-3%[12.7 µM]
O=C(Nc1ccc2c(c1)OCO2)c1cccc2c1C(=O)N(Cc1cccnc1)C2,?,.,-1%,7%,50µM*,-6%[12.7 µM]
CCC(=O)NC(c1ccc(Cl)cc1Cl)c1ccc2cccnc2c1O (stereo unspecified),-28%,-13%,7%,40%,-5%,17%
CCOC(=O)c1cnc(SC2CCc3ccccc3C2=O)nc1N (stereo unspecified),-20%[57.1 µM],-2%,56µM*,-11%,-3%,35µM*
O=C(Cn1nc(-c2ccccc2)nc(Cc2ccccc2)c1=O)Nc1ccccc1,-15%,.,.,9%,-5%,7%[59 µM]
CCN1/C(=C/c2cccc[n+]2C)Sc2ccc(OC)cc21,18µM*,.,-8%,-3%,-34%,50µM*
O=C(Cc1ccccc1)NC1c2ccccc2-c2ccccc21,-8%,-1%,79µM*,29%,-1%,?
CC(C)C1=CC(=NS(=O)(=O)c2cccc([N+](=O)[O-])c2)C=C(C(C)C)C1=O,-21%,2%,16%,1%,7%,-2%[59 µM]
SMILES,JMJD2A Tudor,L3MBTL1 block,Sfp inh,HP1b binding inh,BAZ2B block,G9a inh
O=C(NNC(=S)Nc1ccccc1)c1cccs1,-23%,2%,19%,24%,7%,?
O=C(C=C1SCCS1)/C=C/c1ccco1,45µM*,?,45µM*,?,50µM*,40µM*
C#CCOCCOCCOCCNc1nc(N2CCN(C(=O)[C@H]([C@@H](C)CC)n3cc([C@@H](N)CC(C)C)nn3)CC2)nc(N2CCN(C(=O)[C@H](CCCCN)n3cc([C@@H](N)CO)nn3)CC2)n1,79µM*,-11%,5%,30%,79µM*,?
CCOc1ccc(CC(=O)Nc2c(C(=O)c3ccccc3)oc3ccc(OC)cc23)cc1OCC,4%,.,.,36%,-10%,8%[59 µM]
CCc1ccc(N(C(C)=O)c2nc(CCl)cs2)cc1,-7%,4%,-21%,45%,-23%,18µM*
COc1ccccc1N1CCN(CCCn2c(=S)[nH]c3ccccc3c2=O)CC1,-36%,.,9%,26%,?,-10%
O=C(CCN1CCN(C(c2ccccc2)c2ccccc2)CC1)N/N=C/c1ccc(O)cc1O,63µM*,-15%,5%,-32%,?,?
C#CCOCCOCCOCCNc1nc(N2CCOCC2)nc(N2CCN(C(=O)[C@H](Cc3ccc(O)cc3)n3cc([C@@H](N)C(C)CC)nn3)CC2)n1 (stereo partly specified),?,5%,9%,7%,-30%,?
CCN(CC)S(=O)(=O)c1ccc(OCCNS(C)(=O)=O)cc1,11µM*,.,20%,-15%,9%,-38%
Cc1ccc(NC(=O)CSCC(=O)N(C)CCOc2ccc(Cl)cc2)cc1,-20%,10%,.,51%,6%,-25%
CC(C)(C)NC(=S)NCc1ccco1,-16%,-6%,3.5µM*,-4%,-9%,79µM*
Cc1cc2c(n1-c1ccc(C(=O)NCC(C)c3ccccc3)cc1)CCCC2 (stereo unspecified),-14%,.,.,15%,-14%,-29%[59 µM]
Cc1nccn1CC(O)COc1ccccc1 (stereo unspecified),-4%,-17%,14%,17%,4%,6%[59 µM]
COCCn1c(N)c(N(Cc2ccccc2)C(=O)CSCC(=O)Nc2ccc(C)cc2)c(=O)[nH]c1=O,-7%,-6%,.,34%,-4%,32µM*
COc1cccc(N=Nc2ccc(O)c3ncccc23)c1,18µM*,.,12%,?,7.9µM*,10µM*
COC(=O)c1cc(Br)c(=O)n(CCN2CCCC2)c1,-20%,-1%,-7%,42%,-2%[57.1 µM],50µM*
CC1CCc2nc3ncn(Cc4cccc(F)c4)c(=O)c3cc2C1 (stereo unspecified),-20%,.,.,11%[57 µM],-2%,-1%[59 µM]
CCc1noc(-c2ccc(N3CCC(C)CC3)c([N+](=O)[O-])c2)n1,-11%,.,.,27%,-15%,-2%[59 µM]
